HT1080-NT tox = kills 2HG-producing HT-1080-NT fibrosarcoma cells; HT-1080-NT fibrosarcoma viability, CellTiter-Glo ATP luminescence, 48 h; Potency, µM (highest dose often 46.1 µM), hits mostly cytotoxic; actives 1.6% (n = 360,000);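 also: NT is the 2HG producing partner of a matched IDH1 knockdown line; nearly all actives have a fitted effect of over 55% in size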
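Read-out is CellTiter-Glo luminescence after 10 minutes at room temperature, following 48 hours' compound treatment of HT-1080-NT cells (750 cells/well, RPMI, 5% FBS, 37 degrees C).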
HT1080 IDH1KD tx = kills HT-1080 cells with IDH1 knockdown; HT-1080 IDH1 knockdown viability, ATP luminescence, 48 h; Potency, µM (titrated, usually from 46.1 µM), actives largely listed as cytotoxic; AID 686971; actives 2% (n = 360,000)
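Viability of IDH1-knockdown HT-1080 fibrosarcoma cells was assessed by CellTiter-Glo after 48 h at 37 °C with titrated compound; concentration-effect curves were classified by fit quality and response size.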
IL1B secr inh = inflammasome signaling inhibition, IL-1 beta readout; THP-1 LPS/ATP IL-1B secretion, AlphaLISA, 16 h; active compounds read low; activity change, % at 57.5 µM; actives 4.7% (n = 360,000); AID 743279; in the data active = activity change below about -50%; inconclusive = mostly about -30% to -49%
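THP-1 cells pretreated 1 hr with compounds (up to 57.5 uM final), then stimulated with LPS (250 ng/mL final) plus ATP (1.25 mM final); secreted IL-1B measured by AlphaLISA after 16 hr, decreased signal indicating inhibition.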
DT40 TDP1 no CPT = qHTS for Inhibitors of human tyrosyl-DNA phosphodiesterase 1 (TDP1): qHTS in cells in absence of CPT. actives 15% (n = 420,000). Potency, µM (highest dose often 46.2 µM), actives largely listed as inhibitors. DT40 Tdp1-/- hTDP1 cells, no CPT, ATP luminescence, 48 h; also: nearly all actives have a fitted effect of over 55% in size
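Readout: luminescence from CellTiter-Glo after 30 min in the dark at RT. Cells: DT40 Tdp1-/- with stable hTDP1, 400/well. Exposure: compounds alone, ≥48 hr, 37 °C.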
TDP1 cell CPT = DT40-hTDP1 cell growth loss with CPT; Potency, µM (doses to about 46.2 µM), actives largely listed as inhibitors; actives 12% (n = 420,000); chicken DT40 Tdp1-/-;hTDP1 cells + 20 nM CPT, ATP luminescence, 48 h; also: nearly all actives have a fitted effect of over 55% in size
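Chicken DT40 Tdp1-/- cells stably complemented with human TDP1 were seeded at 400 cells/well in medium containing 20 nM camptothecin, exposed to pin-transferred compounds, and grown at 37 °C for at least 48 hr. Viability was read as ATP luminescence.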
Of the large screens only hits and unclear results are named; the others gave an inactive call. Only some compounds are listed: those with a hit (about 19% of all), similar ones and a draw of the others. Unless noted, calls follow the shape of the dose curve; as a rule, active = well fitted curve in the direction sought with a large enough effect; inconclusive = small, poorly fitted or top-dose-only effect, or another doubt; inactive = no such curve, though single readings can be large; an effect the other way counts as inactive or inconclusive.

CC(C)C(=O)N1CCC1(C)C(=O)Nc1ccc2cn[nH]c2c1 (centres undefined)	none
COc1ccc(Nc2nnc(-c3ccc(C(N)=O)cc3)c3ccccc23)cc1	IL1B secr inh inconclusive, DT40 TDP1 no CPT inconclusive, TDP1 cell CPT inconclusive
CCOC(=O)c1c(C)[nH]c(C(=O)OCC(=O)Nc2sccc2C(N)=O)c1C	IL1B secr inh -71.0, DT40 TDP1 no CPT 2.06µM, TDP1 cell CPT 1.64µM
Cc1ccc(CNC(=O)Cn2cnc3c(OCc4ccccc4)ncnc32)o1	DT40 TDP1 no CPT inconclusive, TDP1 cell CPT inconclusive
COc1ccc(CCNC(=O)Cn2c(=O)n(Cc3ccco3)c(=O)c3ccc(Cl)cc32)cc1OC	DT40 TDP1 no CPT 23µM, TDP1 cell CPT inconclusive
Oc1ccc(/C=N/Nc2nc(-c3cccnc3)nc3ccccc23)c(O)c1	HT1080-NT tox inconclusive, HT1080 IDH1KD tx inconclusive, DT40 TDP1 no CPT 4.1µM, TDP1 cell CPT 23µM
CCOc1ccccc1NC(=O)C(NCC1(N2CCCCC2)CCCCC1)c1ccccc1 (centres undefined)	IL1B secr inh inconclusive, DT40 TDP1 no CPT 16.4µM, TDP1 cell CPT inconclusive
O=CNC1c2ccccc2CCc2ccccc21	none
CCOC(=O)c1cccc(NC(=O)CSc2nc3ccccc3c(=O)n2CC)c1	none
CC(=O)c1ccc(Nc2cc(C)nc3nc(Cc4ccccc4)nn23)cc1	TDP1 cell CPT inconclusive (no result: HT1080-NT tox, HT1080 IDH1KD tx, IL1B secr inh)
CCN(c1ccccc1C)S(=O)(=O)c1cc2c3c(c1)CCC(=O)N3CCC2	TDP1 cell CPT inconclusive
COC(=O)[C@H](CC(C)C)NS(=O)(=O)N[C@@H](CC(C)C)C(=O)OC	TDP1 cell CPT inconclusive
CCOC(=O)c1ccc(NC(=O)C(CC)Sc2nnc3c4ccccc4n(C)c3n2)cc1 (centres undefined)	DT40 TDP1 no CPT 18µM, TDP1 cell CPT 16µM (no result: HT1080-NT tox, HT1080 IDH1KD tx, IL1B secr inh)
Nc1ncnc2c1[nH]c(=O)n2C1CC(O)C(CO)O1 (centres undefined)	none (no result: HT1080-NT tox, HT1080 IDH1KD tx, IL1B secr inh)
Cc1cccc(CNC(=O)CCCn2nc(C)c3c(C)n(-c4ccccc4)nc3c2=O)c1	DT40 TDP1 no CPT inconclusive
Cc1ccc(S(=O)(=O)N2CCOCC2)cc1C(=O)Nc1cc(Cl)ccc1N1CCOCC1	DT40 TDP1 no CPT inconclusive, TDP1 cell CPT 23µM
CCC1CCCCN1CCCNC(=O)c1ccc(CS(=O)(=O)c2ccc(Br)cc2)o1 (centres undefined)	DT40 TDP1 no CPT inconclusive
COC(=O)[C@@]1(C)CCC[C@@]2(C)c3ccc(O)c(C(C)C)c3CCC21 (some centres undefined)	DT40 TDP1 no CPT 10µM, TDP1 cell CPT 16µM (no result: HT1080-NT tox, HT1080 IDH1KD tx, IL1B secr inh)
O=C(NC1CCN(S(=O)(=O)c2ccc(F)cc2)CC1)c1cccc(F)c1	none
Cc1nc2c(O)cccc2cc1CO	none
CCOc1ccc(C(=O)NCCC2=CCCCC2)cc1OCC	none
CCCOC(=O)c1c(NC(=O)/C=C/c2cnn(C)c2C)sc(C(=O)OCC)c1C	TDP1 cell CPT inconclusive
CCCCc1c(-c2ccccc2F)ncn1CCc1ccccc1OC	HT1080-NT tox inconclusive, HT1080 IDH1KD tx inconclusive, IL1B secr inh -59, DT40 TDP1 no CPT 16µM, TDP1 cell CPT 26µM
CCc1cc(C(=O)N(Cc2ccccc2)c2c(N)n(CCOC)c(=O)[nH]c2=O)sc1C	none
Cc1nc2c(OCc3ccc(C(F)(F)F)cc3)cccn2c1N(C)CC1CC1	HT1080-NT tox 6.5µM, HT1080 IDH1KD tx inconclusive, DT40 TDP1 no CPT 23µM, TDP1 cell CPT inconclusive
Cn1c(N)c(C(=O)COC(=O)c2ccccc2C(=O)c2ccc(Cl)cc2)c(=O)n(C)c1=O	HT1080-NT tox inconclusive, HT1080 IDH1KD tx inconclusive, IL1B secr inh inconclusive, DT40 TDP1 no CPT 15µM, TDP1 cell CPT inconclusive
O=C(NC1CCCC1)C1CC(O)CN1C(=O)Nc1ccccc1 (centres undefined)	none
Cc1nc2ccccc2c(=O)n1/N=C/c1ccccn1	none
CCOc1ccc(C(=O)Nc2ccc3c(c2)OCCO3)cc1[N+](=O)[O-]	IL1B secr inh -58
CC(=O)OCON[N+]([O-])=NC(C)C	DT40 TDP1 no CPT inconclusive, TDP1 cell CPT 11µM (no result: HT1080-NT tox, HT1080 IDH1KD tx, IL1B secr inh)
CC1CN=C(N(C(=O)Nc2ccccc2)C(C)c2ccccc2)S1 (centres undefined)	none
CC1CCN(CCCNC(=O)c2cc3c(=O)n(C)c4ccccc4c3n2C)CC1	IL1B secr inh -66, DT40 TDP1 no CPT 33µM, TDP1 cell CPT 23µM
CCN(CC)C(=O)[C@H]1CC(CC(=O)NCc2ccc(OC)c(OC)c2)C(=O)N2CCc3c([nH]c4ccccc34)[C@]12C (some centres undefined)	DT40 TDP1 no CPT inconclusive, TDP1 cell CPT inconclusive
COC(=O)C[C@H]1C[C@H]2c3cc(NC(=O)C4CCOCC4)ccc3O[C@H]2[C@H](CO)O1	none
CC(=O)c1ccc(NC(=O)Nc2sc3nc4n(c(=O)c3c2C)CCC(C)CC4)cc1 (centres undefined)	DT40 TDP1 no CPT 8.2µM, TDP1 cell CPT 5.8µM (no result: HT1080-NT tox, HT1080 IDH1KD tx, IL1B secr inh)
CCN(CC)S(=O)(=O)c1ccc(C(=O)NC2CC(=O)N(c3ccc(OC)c(OC)c3)C2)cc1 (centres undefined)	none (no result: HT1080-NT tox, HT1080 IDH1KD tx, IL1B secr inh)
COC(=O)c1ccc2c(=O)n(Cc3ccc(C(=O)NC(C)C)cc3)c(=S)[nH]c2c1	DT40 TDP1 no CPT 23µM, TDP1 cell CPT inconclusive
O=C(NCc1ccccc1)C(c1ccc(F)cc1)N1CCN(CCN2CCOCC2)CC1 (centres undefined)	HT1080 IDH1KD tx inconclusive
CCOC(=O)c1c(NC(=O)CN2CCN(C)CC2)sc(C(=O)Nc2ccccc2)c1C	HT1080-NT tox inconclusive, HT1080 IDH1KD tx 23µM, IL1B secr inh -162, DT40 TDP1 no CPT inconclusive, TDP1 cell CPT inconclusive
COc1ccc(-n2nnnc2SCC(=O)Nc2ccc3c(c2)OCCO3)c(OC)c1	DT40 TDP1 no CPT 23µM, TDP1 cell CPT 13µM
NC(CSCc1cccc(Br)c1)C(=O)O (centres undefined)	DT40 TDP1 no CPT inconclusive
COc1cc(C(=O)N2CCCc3ccccc32)cc(OC)c1OC	HT1080-NT tox inconclusive, HT1080 IDH1KD tx inconclusive, DT40 TDP1 no CPT 21µM, TDP1 cell CPT 18µM
COc1ccc(S(=O)(=O)N2CCN(C(=O)CN3C(=O)NC(C)(c4ccc5ccccc5c4)C3=O)CC2)cc1 (centres undefined)	DT40 TDP1 no CPT 23.1µM, TDP1 cell CPT inconclusive
CC(=O)c1c(C)[nH]c(C(=O)OCc2ccc(F)cc2Cl)c1C	DT40 TDP1 no CPT 13µM, TDP1 cell CPT 14.6µM
O=C(C[C@H]1C(=O)N(Cc2cccnc2)C[C@@H]1Cc1ccccc1)Nc1ccc(Br)cc1	HT1080-NT tox inconclusive, HT1080 IDH1KD tx inconclusive, IL1B secr inh inconclusive, DT40 TDP1 no CPT 15µM, TDP1 cell CPT inconclusive
Cc1ccc(-c2nc3ccc(Br)cn3c2Cc2cccc(F)c2)cc1	HT1080-NT tox inconclusive, HT1080 IDH1KD tx inconclusive, DT40 TDP1 no CPT inconclusive, TDP1 cell CPT 16.4µM
Cc1ccccc1-c1cc2nc(NCCc3ccncc3)n(C)c(=O)c2s1	HT1080-NT tox inconclusive, HT1080 IDH1KD tx inconclusive, DT40 TDP1 no CPT 15µM, TDP1 cell CPT 16µM
CCOC(=O)c1sc2nc(C)nc(NCCc3ccccn3)c2c1C	IL1B secr inh -54.7, DT40 TDP1 no CPT 20.6µM, TDP1 cell CPT 20.6µM
OCC[C@@H]1C[C@H](O)[C@@H](O)[C@@]2(OCc3ccc4ccccc4c32)O1	none
O=c1c(-c2ccc(F)cc2)nc2cncnc2n1C1CC1	none (no result: HT1080-NT tox, HT1080 IDH1KD tx, IL1B secr inh)

Bioassay records from PubChem BioAssay.
